{
  "source": "PubChem BioAssay",
  "key": {"[1]": {"assay": "growth inhibition of DIPG glioma cells, dose response, cell-based, SU-DIPG-XIII, MIPE5.0, CellTiter-Glo, qHTS (AID 1347064; cut-off not given, nearly all actives have AC50 up to about 23 µM;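 for AC50: cells exposed to compound for 48 hours before the viability read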)", "conditions": "SU-DIPG-XIII viability, CellTiter-Glo ATP luminescence"}, "[2]": {"assay": "SU-DIPG-VI glioma cell viability, MIPE4.0 library, CellTiter-Glo luminescence, qHTS (AID 1347066; cut-off not given, nearly all actives have AC50 up to about 30 µM;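 note: cells exposed to compound for 48 hours before readout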)", "conditions": "CellTiter-Glo ATP luminescence"}, "[3]": {"assay": "JHH-DIPG-1 glioma cell viability, MIPE5.0 library, CellTiter-Glo luminescence, qHTS (AID 1347067; cut-off not given, nearly all actives have AC50 up to about 26 µM;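 note: cells exposed to compound for 48 hours before readout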)", "conditions": "JHH-DIPG-1 glioma viability, CellTiter-Glo ATP luminescence"}, "[4]": {"assay": "phospholipid biosynthesis inhibitors in animal cells, primary screen, cell-based, LOPAC library, screen 4 (AID 1347384)", "conditions": "phospholipid biosynthesis inhibition screen, at 10 µM"}, "[5]": {"molecular_target": "Mitogen-activated protein kinase 7 (Homo sapiens) (UniProt Q13164)", "sequence (Q13164 whole entry, looked up, the tested form may be a part)": "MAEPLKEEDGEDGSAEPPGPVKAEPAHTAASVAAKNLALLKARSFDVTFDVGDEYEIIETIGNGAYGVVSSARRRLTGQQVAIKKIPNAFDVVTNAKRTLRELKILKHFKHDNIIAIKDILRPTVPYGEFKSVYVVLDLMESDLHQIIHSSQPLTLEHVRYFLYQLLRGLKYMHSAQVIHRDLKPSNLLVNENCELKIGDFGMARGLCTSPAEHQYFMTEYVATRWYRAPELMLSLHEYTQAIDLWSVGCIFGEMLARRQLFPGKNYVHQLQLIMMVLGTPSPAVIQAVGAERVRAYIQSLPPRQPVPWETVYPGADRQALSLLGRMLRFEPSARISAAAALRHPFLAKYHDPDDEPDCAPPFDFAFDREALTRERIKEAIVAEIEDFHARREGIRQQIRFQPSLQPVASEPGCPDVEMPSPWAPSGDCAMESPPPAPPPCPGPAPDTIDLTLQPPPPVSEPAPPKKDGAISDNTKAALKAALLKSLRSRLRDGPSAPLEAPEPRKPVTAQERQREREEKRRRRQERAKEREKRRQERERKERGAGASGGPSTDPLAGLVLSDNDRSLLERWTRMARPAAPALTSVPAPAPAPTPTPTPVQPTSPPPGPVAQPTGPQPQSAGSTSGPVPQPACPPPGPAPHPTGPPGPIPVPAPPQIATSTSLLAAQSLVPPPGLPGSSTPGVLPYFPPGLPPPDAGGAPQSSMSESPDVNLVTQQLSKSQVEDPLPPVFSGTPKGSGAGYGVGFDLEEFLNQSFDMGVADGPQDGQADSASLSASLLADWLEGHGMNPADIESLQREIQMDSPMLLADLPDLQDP", "assay": "ERK5 transactivation activators in reporter cells, primary screen, cell-based, HTS (AID 1508626;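 active = luciferase signal above three times the same-plate solvent-only control wells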;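 note: luciferase driven by Gal4-ERK5 fusion binding five Gal4 sites before minimal TATA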)", "conditions": "HeLa Gal4-ERK5 transactivation, 18 h, at 5 µM, stronger effect = higher value"}, "[6]": {"tested_on": "Hepatitis C virus NS3 helicase", "assay": "HCV NS3 helicase inhibitors, primary screen, biochemical, fluorescence polarization, LOPAC1280 library (AID 687035; in the data active = inhibition above about 37%)", "conditions": "Purified HCV NS3 helicase, Cy5-dT15 ssDNA binding fluorescence polarization; stronger effect = higher value; concentration not given here"}, "[7]": {"assay": "Cy5 fluorescence quenching or enhancement artefacts, artefact control for HCV NS3 helicase inhibitor project, biochemical, LOPAC1280 (AID 687037)", "conditions": "Cy5-DNA-NS3h complex fluorescence interference counterscreen"}, "[8]": {"assay": "circadian clock period modulators, cell-based, LOPAC library, luminescence reporter (AID 2774);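 note: values are relative to mean of DMSO wells on each plate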", "conditions": "circadian reporter cells, at 7 µM, actives lie on both sides"}, "[9]": {"assay": "hESC survival regulators, cell-based (AID 493140);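 note: cells exposed to compounds for four days before counting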", "conditions": "human embryonic stem cell survival screen; stronger effect = higher value"}, "[10]": {"assay": "viability loss in pontine glioma line – cell-based, SU-DIPG-XXV, MIPE5.0, CellTiter-Glo, qHTS, dose response (AID 1347065; cut-off not given, nearly all actives have AC50 up to about 26 µM;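 note: cells exposed to compound for 48 hours before ATP readout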)", "conditions": "CellTiter-Glo ATP luminescence"}},
  "note": "A number with no mark means an inactive call. Records with an inconclusive call do not appear. The source made the active and inactive calls. Unless noted, the rule behind the calls is not given here.",
  "data": [
    {"smiles": "COC(=O)[C@@H]1CC2=CC(=O)CC[C@]2(C)[C@@]23O[C@@H]2C[C@@]2(C)[C@@H](CC[C@@]24CCC(=O)O4)[C@H]13", "values": [
      {"measurement": "outcome", "setting": "[1]", "value": "inactive"},
      {"measurement": "outcome", "setting": "[2]", "value": "inactive"},
      {"measurement": "outcome", "setting": "[3]", "value": "inactive"}
    ]},
    {"smiles": "CN1CCC[C@@H]1Cc1c[nH]c2ccc(CCS(=O)(=O)c3ccccc3)cc12", "values": [
      {"measurement": "outcome", "setting": "[4]", "value": "inactive"},
      {"measurement": "luciferase signal", "setting": "[5]", "value": 48, "unit": "AU"}
    ]},
    {"smiles": "CC[N+](CC)(CC)CCOc1ccc(/C=C/c2ccccc2)cc1", "values": [
      {"measurement": "inhibition", "setting": "[6]", "value": -3, "unit": "%"},
      {"measurement": "fluorescence ratio (interference)", "setting": "[7]", "value": 1},
      {"measurement": "outcome", "setting": "[4]", "value": "inactive"}
    ]},
    {"smiles": "COc1ccc2c(c1OC)C(=O)O[C@@H]2[C@H]1c2c(cc3c(c2OC)OCO3)CCN1C", "values": [
      {"measurement": "period change", "setting": "[8]", "value": -0.03, "unit": "h"},
      {"measurement": "survival", "setting": "[9]", "value": 2.92},
      {"measurement": "inhibition", "setting": "[6]", "value": -2, "unit": "%"},
      {"measurement": "fluorescence ratio (interference)", "setting": "[7]", "value": 1},
      {"measurement": "outcome", "setting": "[4]", "value": "inactive"},
      {"measurement": "luciferase signal", "setting": "[5]", "value": 44, "unit": "AU"}
    ]},
    {"smiles": "C1COC(NC(C2CC2)C2CC2)=N1", "values": [
      {"measurement": "period change", "setting": "[8]", "value": 0.03, "unit": "h"},
      {"measurement": "survival", "setting": "[9]", "value": 19},
      {"measurement": "inhibition", "setting": "[6]", "value": 0, "unit": "%"},
      {"measurement": "fluorescence ratio (interference)", "setting": "[7]", "value": 1},
      {"measurement": "outcome", "setting": "[1]", "value": "inactive"},
      {"measurement": "outcome", "setting": "[10]", "value": "inactive"},
      {"measurement": "outcome", "setting": "[2]", "value": "inactive"},
      {"measurement": "outcome", "setting": "[3]", "value": "inactive"},
      {"measurement": "outcome", "setting": "[4]", "value": "inactive"}
    ]},
    {"smiles": "CN=C(NC#N)Nc1ccc(C2=NNC(=O)CC2C)cc1", "note": "(centres undefined)", "values": [
      {"measurement": "period change", "setting": "[8]", "value": 0.035, "unit": "h"}
    ]},
    {"smiles": "CN(C)C/C=C(/c1ccc(Br)cc1)c1cccnc1", "values": [
      {"measurement": "period change", "setting": "[8]", "value": -0.15, "unit": "h"},
      {"measurement": "survival", "setting": "[9]", "value": 24.8},
      {"measurement": "inhibition", "setting": "[6]", "value": 1, "unit": "%"},
      {"measurement": "fluorescence ratio (interference)", "setting": "[7]", "value": 1},
      {"measurement": "outcome", "setting": "[4]", "value": "inactive"}
    ]},
    {"smiles": "Cc1ccc2c(c1)c1c3n2CCNC3CCC1", "note": "(centres undefined)", "values": [
      {"measurement": "survival", "setting": "[9]", "value": 11.2}
    ]},
    {"smiles": "Cc1cc(C)c(/C=C2\\C(=O)Nc3ccccc32)[nH]1", "values": [
      {"measurement": "period change", "setting": "[8]", "value": 0.375, "unit": "h"},
      {"measurement": "inhibition", "setting": "[6]", "value": 6, "unit": "%"},
      {"measurement": "fluorescence ratio (interference)", "setting": "[7]", "value": 1},
      {"measurement": "outcome", "setting": "[1]", "value": "inactive"},
      {"measurement": "outcome", "setting": "[3]", "value": "inactive"},
      {"measurement": "outcome", "setting": "[4]", "value": "inactive"}
    ]},
    {"smiles": "CC(C)C(=O)c1c(C(C)C)nn2ccccc12", "values": [
      {"measurement": "period change", "setting": "[8]", "value": -0.095, "unit": "h"},
      {"measurement": "inhibition", "setting": "[6]", "value": -1, "unit": "%"},
      {"measurement": "fluorescence ratio (interference)", "setting": "[7]", "value": 1},
      {"measurement": "outcome", "setting": "[4]", "value": "inactive"}
    ]},
    {"smiles": "CCN1CCC[C@H]1CNC(=O)c1c(OC)ccc(Br)c1OC", "values": [
      {"measurement": "survival", "setting": "[9]", "value": 12.3}
    ]},
    {"smiles": "Cc1ccc(=O)n(-c2ccccc2)c1", "values": [
      {"measurement": "period change", "setting": "[8]", "value": -0.085, "unit": "h"},
      {"measurement": "inhibition", "setting": "[6]", "value": -4, "unit": "%"},
      {"measurement": "fluorescence ratio (interference)", "setting": "[7]", "value": 1},
      {"measurement": "outcome", "setting": "[4]", "value": "inactive"}
    ]},
    {"smiles": "CC[C@]1(O)C[C@H]2CN(CCc3c([nH]c4ccccc34)[C@@](C(=O)OC)(c3cc4c(cc3OC)N(C=O)[C@H]3[C@@](O)(C(=O)OC)[C@H](OC(C)=O)[C@]5(CC)C=CCN6CC[C@]43[C@@H]65)C2)C1", "values": [
      {"measurement": "AC50", "setting": "[1]", "value": "0.332 µM (active)"},
      {"measurement": "AC50", "setting": "[10]", "value": "0.0295 µM (active)"},
      {"measurement": "AC50", "setting": "[3]", "value": "0.0295 µM (active)"},
      {"measurement": "luciferase signal", "setting": "[5]", "value": 72, "unit": "AU"}
    ]}
  ]
}
